Among the data in PubChem BioAssay AID485349 (National Center for Advancing Translational Sciences (NCATS), 2010) are Potency and activation values, retold here.

The campaign covered roughly 320,000 compounds. About 620 (0.19%) were called active. The entries come from a sample that favours actives as a whole. Where a call stands in place of a potency, no number is given. Values without a mark were called inactive. Calls come from the whole dose curve; as a rule, active = well fitted activation curve with a large enough effect; inconclusive = small, poorly fitted or top-dose-only effect; inactive = no such curve, though single readings can be large or run the other way.
Potency is the fitted concentration of half-maximal effect.

A short description of the experiment: qHTS Assay for Identifying a Potential Treatment of Ataxia-Telangiectasia. Note: nearly all actives have a fitted effect of over 45% in size. As to conditions: F2112 A-T fibroblasts, KAP-1 phosphorylation AlphaLISA, neocarzinostatin DNA damage 30 min before lysis; series mostly up to 57.5 µM. The method in brief: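 ATM-like activity read as KAP-1 phosphorylation via AlphaLISA donor/acceptor antibody pairs after lysis and 6 hr at 25C. Cells were ATM-null patient fibroblasts (F2112, hTERT), dosed 60 min, then exposed to the DSB inducer NCS for 30 min.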
On to `Cc1cccc2c1-c1sc(C(=O)NCCCN3CCc4ccccc4C3)cc1CO2`, for which the Potency result is “inactive”.
On to `CCN(CC)C(=O)[C@H]1C[C@H](CC(=O)NCC23CC4CC(CC(C4)C2)C3)C(=O)N2CCc3c([nH]c4cc(CCC(=O)N(C)C)ccc34)[C@]12C`, for which the activation was 5.14% [at 11.5 µM].
Take `CC1(C)CCSC(/C=C/c2ccccc2)=N1`: the Potency entry was “inactive”.
`COc1ccc(N2CCC(CNC(=S)Nc3c(C)cccc3C)C2)cc1` (stereo unspecified): the Potency was 17.8 µM (active).
Regarding `COc1ccc(NC(=O)CN2CCN(S(=O)(=O)c3ccc(F)cc3)CC2)cc1Cl`, the Potency entry is “inactive”.
`COc1ccc(C(CC(=O)c2ccccc2)S(=O)(=O)c2ccccc2)cc1` (stereo unspecified): the Potency result is “inactive”.
As to `Cc1ccc(C(=O)N/C(=C/c2cccs2)C(=O)N2CCCCC2)cc1`, the Potency result is “inactive”.
On to `COCc1cc(C)nc2sc3c(=O)n(-c4cccc5ccccc45)nnc3c12`, for which the Potency result was “inactive”.
In the case of `CCCCNC(=O)CCn1nc(-c2ccc(Cl)cc2)ccc1=O`, the Potency result is “inactive”.
Regarding `COc1ccc(NC(=S)NCCN2CCC(C)CC2)cc1`, the Potency entry is “inactive”.
The same measure, in the same setting: the entry for `CCC(=O)Nc1ccc(-c2ccc(N3CCCCC3)nn2)cc1` is “inactive”; for `CCCCNC(=O)C(C)N(CCN(C)C)C(=O)CCCN1C(=O)NC(c2ccc(Cl)cc2)C(C(=O)OCc2ccccc2)=C1C` (stereo unspecified) it is “inactive”; for `COc1ccc2[nH]c3c(c2c1)CCN1C(=O)C(CC(=O)NCCCN(C)C)C[C@H](C(=O)N2CCOCC2)[C@@]31CCC1CCCC1` (stereo partly specified) it is “inactive”.
Take `CC(Sc1nn(-c2ccc(Cl)cc2)c(=S)s1)C(=O)NCC1CCCO1` (stereo unspecified): the Potency entry is “inactive”.
As for `CCOC(=O)C1=C(C)N(C[C@@H]2CC[C@@H](Cc3ccc(-c4ccccc4)cc3)O2)C(=O)NC1c1ccc([N+](=O)[O-])cc1` (stereo partly specified), the Potency entry was “inactive”.
Consider `COc1ccc(C(F)(F)F)cc1N/C=C\c1nnnn1-c1ccc(C)cc1`, for which the Potency result was “inactive”.
The same measure, in the same setting: the entry for `CCCCn1nnnc1NCc1cc(OC)c(OC)c(OC)c1` is “inactive”.
Regarding `O=C(c1ccccc1)N1N=C(c2ccccc2O)CC1c1ccc(Br)cc1` (stereo unspecified), the Potency was 17.8 µM (active).
For the compound `CS(=O)(=O)c1ccc(Cl)c(NC(=O)COC(=O)c2cccc(S(=O)(=O)N3CCCC3)c2)c1`, the Potency entry is “inactive”.
Regarding `CCOC(=O)N1CCC(Nc2c(NCCCN3CCN(c4ccc(OC)cc4)CC3)c(=O)c2=O)CC1`, the Potency was 11.2 µM (active).
For the compound `ONC(=Nc1ccc(Cl)cc1)c1ccccc1Cl`, the Potency entry is “inactive”.
For `O=C(NCc1cccs1)C1CCN(S(=O)(=O)c2ccc(Cl)cc2)CC1`, the Potency entry is “inactive”.
Take `CC[C@]12c3[nH]c4ccc(OC)cc4c3CCN1C(=O)C(CC(=O)NCc1ccco1)C[C@@H]2C(=O)N1CCN(C(=O)C2CC2)CC1` (stereo partly specified): the Potency entry was “inactive”.
On to `O=C(COC(=O)Cc1ccccc1F)NCCc1ccccc1`, for which the Potency entry is “inactive”.
For the compound `CC[C@]12c3[nH]c4ccc(Cl)cc4c3CCN1C(=O)[C@@H](CC(=O)NCCCOC)C[C@@H]2C(=O)N1CCN(C(=O)c2ccco2)CC1`, the Potency entry is “inactive”.
For `Cc1ccc(C(=O)N/C(=C\c2ccco2)C(=O)NC2CCS(=O)(=O)C2)cc1` (stereo unspecified), the Potency was 10 µM (active).
Regarding `C#CCOCCOCCOCCNc1nc(N2CCN(C(=O)[C@H](CCC(=O)O)n3cc(C(N)CO)nn3)CC2)nc(N2CCN(C(=O)[C@H](CCCCN)n3cc(C(N)[C@H](C)CC)nn3)CC2)n1` (stereo partly specified), the Potency result is “inactive”.
As to `Cc1cc(C)c2nc(N(CCN(C)C)C(=O)/C=C/c3cccs3)sc2c1`, the Potency result was “inactive”.
On to `CNC(=S)N1N=C(c2ccccc2)CC1c1ccc(Br)cc1` (stereo unspecified), for which the Potency entry is “inactive”.
As to `COc1ccc2c(c1)c(=O)c(C(=O)c1ccc(Cl)cc1)cn2CC(=O)Nc1ccc(F)cc1`, the Potency entry was “inactive”.
Take `CCOc1ccc(N(CC(=O)Nc2ccccc2F)S(=O)(=O)c2c(C)[nH]c(=O)[nH]c2=O)cc1`: the Potency entry was “inactive”.
The same measure, in the same setting: the same measure for `CN(C)CCCNC(=O)c1cc(C(=O)Cc2ccc(Cl)cc2)c[nH]1`: “inactive”; for `CCn1ccnc1CN(C)Cc1nc(-c2ccc3c(c2)OCO3)no1`: “inactive”.
Take `CN(C(=O)COC(=O)c1cc(=O)[nH]c2ccccc12)C1CCCCC1`: the Potency result is “inactive”.
Still for that read-out and setting: the same measure for `Cc1ccc(S(=O)(=O)N(C)C)cc1NC(=O)C(C)OC(=O)c1ccc2ccccc2n1` (stereo unspecified): “inactive”.
On the same count and under the same terms, the same measure for `CS/C(=C\[N+](=O)[O-])Nc1ccc(C)cc1`: “inactive”; for `CC[C@]1(C(=O)OC)[C@H]2C(=O)N(Cc3ccccc3)C(=O)[C@H]2[C@H]2CN=C(SCc3ccccc3)N21`: “inactive”; for `CC[C@@H]1Cc2cc(O)ccc2C2=C1c1ccc(O)cc1C[C@H]2CC`: “inactive”.
Turning to `Cn1c2cc(B(O)O)sc2c2cnn(Cc3ccccc3F)c(=O)c21`, the Potency result was “inactive”.
Still for that read-out and setting: the entry for `CC(=O)Oc1ccccc1C1=NN(C(C)=O)C(c2ccccc2)C1` (stereo unspecified) is “inactive”.
Regarding `C#CCOCCOCCOCCNc1nc(N2CCN(C(=O)[C@H](CO)n3cc([C@@H](N)C(C)C)nn3)CC2)nc(N2CCN(C(=O)[C@H](CCC(=O)O)n3cc([C@@H](N)[C@H](C)CC)nn3)CC2)n1`, the Potency entry was “inactive”.
Regarding `CC(C)(C)[Si](OCC[C@@H]1C[C@@]1(C)[C@@H](NP(=O)(c1ccccc1)c1ccccc1)c1ccccc1)(c1ccccc1)c1ccccc1`, the Potency entry is “inactive”.
Still for that read-out and setting: the entry for `CCOc1ccc(C(C)NC(=O)CN2C(=O)NC3(CCCCC3)C2=O)cc1OCC` (stereo unspecified) is “inactive”; for `CC(C)(C)c1cc2cccnc2n1Cc1ccccc1` it is 20 µM (active).
For the compound `C#CCOCCOCCOCCNc1nc(N2CCN(C(=O)[C@H](CCC(=O)O)n3cc(C(N)CO)nn3)CC2)nc(N2CCN(C(=O)[C@H](CCCCN)n3cc(C(N)CC(C)C)nn3)CC2)n1` (stereo partly specified), the Potency is 31.6 µM (active).
The same measure, in the same setting: the same measure for `O=C(CN1C(=O)CC(c2ccccc2)=Nc2ccccc21)NC1CCCCC1`: “inactive”; for `Cc1c(N=Nc2ccc(N(C)C)cc2)c(=O)n(-c2ccccc2)n1C`: “inactive”; for `CCCNC(=O)N1CCN(C(=O)NCCC)CC1`: “inactive”.
The same measure, in the same setting: the entry for `OCCC1CN(Cc2cccn2-c2nccs2)CCN1CCc1ccccc1` (stereo unspecified) is “inactive”; for `O=C1[C@@H](c2ccccc2)[C@@H](c2ccccc2)N1c1cccnc1` it is “inactive”.
On the same count and under the same terms, the entry for `Cc1cc(NS(=O)(=O)c2ccc(NC(=O)C(C)Oc3cccc(C)c3C)cc2)nc(C)n1` (stereo unspecified) is “inactive”; for `COc1ccc(OCc2nnc3n2N=C(c2ccccc2)C(CC(=O)O)S3)cc1` (stereo unspecified) it is “inactive”; for `CN(Cc1cc2cc(F)ccc2[nH]1)Cc1nc(-c2cnccn2)no1` it is “inactive”.
Take `CC(C)N(C(=O)[C@H]1C[C@H](CC(=O)NC(C)(C)C)C(=O)N2CCc3c([nH]c4ccc(Cl)cc34)[C@]12C)C(C)C`: the Potency result is “inactive”.
The same measure, in the same setting: the same measure for `CN(Cc1nc(-c2cnccn2)no1)Cc1n[nH]c2c1CCCCC2`: 31.6 µM (active); for `COc1ccc(NC(=S)NCC2CCN(c3ccc(OC)cc3)C2)cc1` (stereo unspecified): “inactive”.
